The values below come from ChEMBL document CHEMBL3988442, “University of Dundee, Small-Polar-MMV Screening Library” (2021).

SMILES strings stand for the structures.

The target of test [1] is T1, Aspartate--tRNA(Asp/Asn) ligase (Mycobacterium tuberculosis (strain ATCC 25618 / H37Rv)) (UniProt P9WFW3). Also: in the data most compounds retested in dose-response had high values.
T1 sequence (whole entry): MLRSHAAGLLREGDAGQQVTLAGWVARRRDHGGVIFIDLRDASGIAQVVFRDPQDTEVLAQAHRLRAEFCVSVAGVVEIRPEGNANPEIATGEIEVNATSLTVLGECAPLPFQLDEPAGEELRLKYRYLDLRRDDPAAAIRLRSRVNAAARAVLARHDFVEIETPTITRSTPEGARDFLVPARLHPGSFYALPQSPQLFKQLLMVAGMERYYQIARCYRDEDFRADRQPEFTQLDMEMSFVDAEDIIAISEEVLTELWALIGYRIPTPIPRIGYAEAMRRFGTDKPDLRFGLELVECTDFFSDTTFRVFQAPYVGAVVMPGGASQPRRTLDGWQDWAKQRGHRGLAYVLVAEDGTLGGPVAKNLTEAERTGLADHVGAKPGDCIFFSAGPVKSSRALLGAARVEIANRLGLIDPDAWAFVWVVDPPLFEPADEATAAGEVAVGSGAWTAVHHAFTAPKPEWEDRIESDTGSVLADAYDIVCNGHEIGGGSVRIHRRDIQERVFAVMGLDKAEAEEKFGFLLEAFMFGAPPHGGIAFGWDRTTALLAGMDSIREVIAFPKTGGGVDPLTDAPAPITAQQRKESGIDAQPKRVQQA
Put plainly: Assay for Asp RNA synthetase-1 from Mycobacterium tuberculosis. The test is classed as functional. Also on record: scale not given: direction of the effect not stated beside the values. The conditions noted are these: 30 µM.

In test [2] the target is Shiga toxin 2 (Escherichia coli O157:H7) (UniProt P09385+P09386). Kind of test: E. coli 0.157:H7 Shiga Toxin SOP - stx2 screening assay. It is filed as functional. The arrangement: scale not given: direction of the effect not stated beside the values. To be noted: 30 µM.

For `CC(C)c1cc(C(=O)N(C)Cc2cccc3ncccc23)n(C)n1`, the Percent Effect in test [1] is -4.72%; in test [2], -15%.

Turning to `O=C(CCCc1cn[nH]c1)N1CCOCC(O)C1` (stereo unspecified), the Percent Effect in test [1] worked out at 5.55%; in test [2], 5.53%.

On to `O=C(CCc1ccsc1)NCC1CCN(c2ccccc2)C1` (stereo unspecified), for which the Percent Effect in test [1] is 0.529%; in test [2], -12.3%.

On to `Cc1nc(CNC(=O)NCC(O)c2ccc(F)c(F)c2)cs1` (stereo unspecified), for which the Percent Effect in test [1] was -2.91%; in test [2], 4.89%.

As for `O=C(CCCOc1ccc(F)cc1)N1CCCC(n2cccn2)C1` (stereo unspecified), the Percent Effect in test [1] is -0.115%; in test [2] it was 7.54%.

Take `CCn1c(C(=O)N2CCN(C(=O)COC)CC2)cc2ccccc21`: the Percent Effect in test [1] was -7.07%; in test [2] it was -41.5%.

As to `O=C(c1cc(Cl)c2c(c1)OCO2)N1CCCC(n2ccnc2)C1` (stereo unspecified), the results for the Percent Effect in test [1] and in test [2] were -1.93% and 4.72%, respectively.

Regarding `Cc1cc(C(F)(F)F)c2c(C3CCN(S(=O)(=O)N(C)C)CC3)noc2n1`, the Percent Effect in test [1] was 7.31%; in test [2], 0.93%.

On to `c1nc2c(c(C3CC3)n1)CCN(Cc1ccc3c(c1)OCO3)CC2`, for which the Percent Effect in test [1] is -2.19%; in test [2], -20.6%.

`COCCn1nc(C(=O)N(C)Cc2cnn(C)c2)ccc1=O`: the Percent Effect was -3.74% in test [1] and 9.25% in test [2].

Regarding `Cc1cnn(CC2CN(Cc3cccc(OCC(N)=O)c3)CCO2)c1` (stereo unspecified), the values for the Percent Effect in test [1] and in test [2] were -5.07% and 8.76%, respectively.

As to `O=C(NCCc1ccc(Cl)s1)NCc1nnc2n1CCC2`, the values for the Percent Effect in test [1] and in test [2] were 2.25% and 22.9%, respectively.

In the case of `Cc1ccoc1C(=O)N1CCO[C@H]2[C@H](OCCN(C)C)CC[C@@H]21`, the Percent Effect in test [1] is -1.25%; in test [2], -12.2%.

As to `CCC(C)c1noc(C2CCN(C(=O)c3cccs3)CC2)n1` (stereo unspecified), the figures for the Percent Effect in test [1] and in test [2] were 4.84% and -48%, respectively.

Turning to `CC1CN(C)c2ccccc2CN1C(=O)c1ccc[nH]1` (stereo unspecified), the Percent Effect was 4.95% in test [1] and -9.14% in test [2].

`Cc1cccc(N2CCN(C(=O)CN3CCN(CCO)CC3)CC2)c1`: the Percent Effect in test [1] came to 1.98%; in test [2], 0.874%.

For `CCOc1ncccc1NC(=O)N1CCCCCC1`, the Percent Effect was 7.43% in test [1] and -2.38% in test [2].

In the case of `CCc1nnc2n1CCN(Cc1ccc(C(=O)N3CCCC3)cc1)C2`, the Percent Effect is -3.93% in test [1] and -0.0173% in test [2].

As to `O=C(CN1CC(n2cccn2)C1)NCCCc1ccccc1`, the Percent Effect in test [1] was 0%; in test [2], -22.1%.

On to `CCc1nc(C2CCCN(C(=O)c3ccc(OC(C)C)nc3)C2)no1` (stereo unspecified), for which the Percent Effect was -1.24% in test [1] and 17.3% in test [2].

Take `c1cnn(CC2CCCN2c2ncnc3ccsc23)c1` (stereo unspecified): the Percent Effect in test [1] was 3.64%; in test [2] it was 16.1%.

For the compound `N#Cc1ccc(F)c(CN2CCCC2Cn2cnc3ccccc32)c1` (stereo unspecified), the Percent Effect was -0.466% in test [1] and 31.2% in test [2].

With `CNC(=O)N1CC[C@@H]2CN(Cc3cccnc3)S(=O)(=O)[C@@H]2CC1`, the Percent Effect in test [1] was 1.91%; in test [2], -0.136%.

As to `Cc1cc(-c2cnn(CCNC(=O)C3CC3)c2C2CC2)on1`, the results for the Percent Effect in test [1] and in test [2] were 0.838% and 64.1%, respectively.

For the compound `O=C(COc1cccc2c1CCC2=O)NCCOc1ccccc1`, the Percent Effect in test [1] is 12.7%; in test [2], -35%.

Regarding `c1cnnc(N2CCCC(NCc3ccc(-n4cccn4)cc3)C2)c1` (stereo unspecified), the Percent Effect in test [1] was -2.36%; in test [2], 11%.

Consider `CC1(C)CC(N2Cc3nc(N4CCOCC4)ncc3C2=O)CC(C)(C)N1`, for which the Percent Effect was -4.82% in test [1] and -59.4% in test [2].

As for `Cc1ccc(C(=O)NS(=O)(=O)c2cc(Cl)ccc2Cl)c(=O)[nH]1`, the results for the Percent Effect in test [1] and in test [2] were 0% and -9.88%, respectively.

On to `CN(CCc1ccccn1)S(=O)(=O)N1CCCC1c1ccco1` (stereo unspecified), for which the Percent Effect turned out to be 2.3% in test [1] and 32.1% in test [2].

`COc1cc(CNCCc2cnn(C)c2)cc2c1OCCO2`: the Percent Effect in test [1] is -1.03%; in test [2], 10.4%.

Regarding `Cc1ccccc1S(=O)(=O)NC(=O)CSc1ccc2c(c1)OCCO2`, the results for the Percent Effect in test [1] and in test [2] were -0.334% and -0.0455%, respectively.

Regarding `N#Cc1ccccc1CN1C[C@@H]2CC[C@H](C1)N(CC1CC1)C2=O`, the Percent Effect in test [1] is 2.11%; in test [2], -9.72%.

In the case of `CC(C)CNC(=O)[C@H]1CCS(=O)(=O)[C@@H]2CN(Cc3ccc(Cl)cc3)C[C@H]12`, the Percent Effect is -0.0704% in test [1] and -5.7% in test [2].

Regarding `Fc1ccc(CN2CCCC2c2cncc(-n3ccnc3)n2)cc1` (stereo unspecified), the figures for the Percent Effect in test [1] and in test [2] were 3.75% and 24.5%, respectively.

For the compound `CCn1nc(C)cc1C(=O)Nc1cc(F)ccc1OCC1CCCO1` (stereo unspecified), the Percent Effect in test [1] was -3.81%; in test [2], 34.1%.

`Cc1ccccc1-n1ncc(C(=O)N2CCCC2c2cnn(C)c2)c1C` (stereo unspecified): the Percent Effect in test [1] turned out to be 0.583%; in test [2] it was 10.1%.

`CCc1nc(C2CCCN2C(=O)c2ncoc2CC)no1` (stereo unspecified): the Percent Effect was -3.37% in test [1] and 4.73% in test [2].

`COC[C@@H]1CC[C@H]2[C@H](CCN2C(=O)c2ccncc2F)O1`: the Percent Effect in test [1] turned out to be 3.94%; in test [2], 7.83%.
